# Assay outcomes (PubChem BioAssay)
# GPR151 ag: activators of human GPR151 | 650,000 tested, 1% active | PathHunter beta-arrestin GPR151 cells, luminescence | activation, % at 11.2 µM | Q8TDV0; in the data active = activation above about 4.9%;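 also: 0% = median of compound wells and 100% = cells with positive control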
# MITF inh: blocks human microphthalmia-associated transcription factor | AlphaScreen MITF homodimerization, bead proximity signal | inhibition, % at 2.6 µM | 650,000 tested, 0.91% active; in the data active = inhibition above about 50%;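 also: 0% = vehicle wells with protein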
# TEAD-YAP block: TEAD-YAP interaction inhibition; HEK-TIYL cells, TEAD-Gal4/YAP UAS-luciferase luminescence; inhibition, % at 9.12 µM; 640,000 tested, 1.4% active; AID 1259422; in the data active = inhibition above about 32%;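 also: 0% = median of test compound wells and 100% = reference inhibitor wells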
# FBW7 activator: human FBW7 E3 ligase activation, primary screen; Q969H0; AlphaScreen FBW7–phospho-cyclin E peptide binding, activator screen; normalized activity (activation), % at 26.1 µM; 650,000 tested, 0.13% active; AID 1259310; in the data active = normalized activity above about 1.9%;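 also: purified mutant Fbw7 with reduced substrate affinity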
# Target sequence (Q969H0 whole entry, looked up): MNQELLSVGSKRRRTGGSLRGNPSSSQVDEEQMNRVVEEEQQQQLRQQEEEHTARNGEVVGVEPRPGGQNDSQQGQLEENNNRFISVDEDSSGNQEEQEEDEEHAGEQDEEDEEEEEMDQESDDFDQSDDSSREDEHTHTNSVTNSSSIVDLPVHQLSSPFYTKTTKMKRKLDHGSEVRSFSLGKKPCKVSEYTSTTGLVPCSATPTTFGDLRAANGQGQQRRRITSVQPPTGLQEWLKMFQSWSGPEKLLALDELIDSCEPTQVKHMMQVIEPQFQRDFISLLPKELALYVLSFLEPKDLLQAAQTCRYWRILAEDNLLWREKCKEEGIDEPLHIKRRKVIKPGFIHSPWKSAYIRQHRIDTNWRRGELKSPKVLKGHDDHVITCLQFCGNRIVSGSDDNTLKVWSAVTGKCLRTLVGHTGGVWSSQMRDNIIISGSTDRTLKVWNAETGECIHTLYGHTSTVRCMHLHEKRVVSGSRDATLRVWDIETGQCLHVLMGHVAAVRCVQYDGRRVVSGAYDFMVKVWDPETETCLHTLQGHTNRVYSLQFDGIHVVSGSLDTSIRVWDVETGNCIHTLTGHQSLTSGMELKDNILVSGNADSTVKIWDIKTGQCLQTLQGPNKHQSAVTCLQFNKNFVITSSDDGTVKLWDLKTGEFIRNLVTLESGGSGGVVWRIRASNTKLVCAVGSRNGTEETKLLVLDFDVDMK
# The depositor's hits bear a star. Compounds with a hit are over-represented: about 3.5% of the library has one in this group of screens.
SMILES,GPR151 ag,MITF inh,TEAD-YAP block,FBW7 activator
CC(Nc1cnn(C23CC4CC(CC(C4)C2)C3)c(=O)c1Cl)c1ccccc1 (configuration not stated),0,6,-9,0
CC(=O)c1cccc(-c2cccc(C(=O)NCCOc3ccccc3)n2)c1,2,14,1,0
COc1ccc(CCNc2nc(SCC(=O)N3CCN(c4ccccc4OC)CC3)nc3ccccc23)cc1OC,-1,-1,34*,1
O=C(Nc1ccnc2ccccc12)c1ccc(Br)cc1,0,2,60*,1
Cc1cccc(NC(=O)c2sc3nc(C)cc(C)c3c2N)n1,-2,-14,84*,0
CCN1C(=O)/C(=C\c2cc(C)n(-c3ccccc3C)c2C)C(C(=O)OC)=C1C,1,17,-14,0
CCCOc1ccccc1C1C2=C(CCCC2=O)N(C)C2=C1C(=O)CCC2,0,3,8,3.0*
C/C(=N/NC(=O)c1cc(O)c(O)c(O)c1)c1ccc(F)cc1,0,59*,4,0
Cn1nc(C(=O)OCC(=O)Nc2ccc(C#N)cc2)c2ccccc2c1=O,0,1,2,0
N=C1c2ccccc2CN1CC(=O)c1ccc2c(c1)OCCO2,-7,2,77*,0
O=C(O)c1c(Cl)nc(Cl)c([N+](=O)[O-])c1Cl,0,6,15,0
Cc1ccc(C(C)C)c(OCC(=O)N/N=C/c2ccc(O)cc2)c1,1,12,48*,0
O=C(N(c1cccc(C(F)(F)F)c1)C1C=CS(=O)(=O)C1)C(Cl)(Cl)Cl (configuration not stated),-1,-3,53*,0
COc1ccc(C(=O)Nn2c(SCc3c(F)cccc3Cl)nc3ccccc3c2=O)cc1,2,-12,79*,0
COc1ccc(-n2nc3ccc(O)cc3n2)cc1,-6,4,65*,0
Oc1ccc(/C=N/NC(=S)Nc2cccnc2)c(O)c1O,-1,84*,-6,-1
Cc1cnc(CNc2cc(-c3cncc(-c4ccccc4)c3)nc(C)n2)cn1,1,0,46*,0
COc1ccc(CC(=O)NCC2CCCN(C(=O)CCN3CCCO3)C2)cc1 (configuration not stated),0,5,1,0
CC(C)CS(=O)(=O)C1=NSC2=NC(=O)/C(=C\c3ccc(Br)o3)C(=N)N21,-1,77*,5,0
O=C(COc1ccc2c(c1)CCC2)Nc1nccs1,-3,5,74*,0
COc1cc(Nc2nc(Nc3cc(OC)c(OC)c(OC)c3)c3ncn(-c4ccsc4)c3n2)cc(OC)c1OC,3,2,50*,0
CCC(CC)NC(=O)Cc1ccc(Br)cc1,-1,-15,1,0
FC(F)(F)c1ccc(Cn2cnc3c(NCCOc4ccccc4)nc(-c4ccc(N5CCOCC5)nc4)nc32)cc1,0,20,8,2.0*
CC(C)N1C[C@@H](NCc2cc(F)ccc2F)C[C@H]1C(=O)NCCc1ccc2c(c1)OCO2,-2,-8,-4,1
O=C(CSc1nnnn1-c1ccccc1)Nc1ccc(O)cc1,-1,-17,10,0
SMILES,GPR151 ag,MITF inh,TEAD-YAP block,FBW7 activator
O=C(O)CCN1C(=O)/C(=C2\SC(=S)N(CCC(=O)O)C2=O)SC1=S,0,-3,-1,0
CCOc1ccc2nc(NC(=O)NC(=O)C(F)(F)F)sc2c1,-2,-4,63*,0
Cc1ccc(OCC(=O)NNC(=O)COc2ccc(Br)cc2C)c(C)c1,0,13,-9,0
CC1(C)CC(=O)c2cnc3c(-c4ccc(Cl)cc4)cnn3c2C1,0,0,57*,0
CN(C)c1cccc(-c2cnc3ccc(NCCCO)nn23)c1,0,15,27,1
N/C(=N\N=C/c1ccc(O)cc1O)c1ccccn1,-5,20,84*,-1
COCCO[C@H]1[C@H](NC(=O)C(C)C)c2ccccc2C12CCN(C(=O)C1CCCC1)CC2,-1,-4,7,0
COC(=O)N1CCN(Cc2ccc3c(c2)OCO3)CC1,-1,2,-8,1
O=C1/C(=C/c2ccc(Cl)c([N+](=O)[O-])c2)SC(=Nc2ccccc2)N1c1ccccc1,-1,0,10,0
O=C(NCc1ccc(Cl)cc1)NCc1nnnn1-c1ccc(Cl)cc1,-2,11,11,0
O=C1COc2cc(S(=O)(=O)Nc3cc(C(F)(F)F)cc(C(F)(F)F)c3)ccc2N1,0,-13,5,7.8*
Cc1cc(/C=N/NC(=O)c2cccc(N(C)C)c2)c(C)n1-c1cc(C(=O)O)cc(C(=O)O)c1,-1,52*,-26,0
CN(C)c1ncc(CN2CCc3c(nc(N4CCCC4)[nH]c3=O)C2)cn1,0,-16,4,0
COc1ccc(OC)c(S(=O)(=O)c2ccc(C)c(C)c2)c1,-1,-16,4,0
COc1ccc(NC(=O)c2ccc(Br)cc2)c2cccnc12,-1,24,5,0
O=C(Nc1cccc(OC(=O)c2ccc(Cl)cc2)c1)c1ccc([N+](=O)[O-])cc1,1,-14,32*,0
Nc1cccc(-c2nc(NCCCN3CCCC3=O)c3ncn(-c4ccsc4)c3n2)c1,0,13,62*,0
CC(C)(C)c1ccc(/C=C/C(=O)NCc2ccccn2)cc1,1,12,-23,0
O=C(Nc1ccc2oc(-c3cccc(I)c3)nc2c1)c1ccc(-c2cccc([N+](=O)[O-])c2)o1,-1,-6,2,0
CCOC(=O)CN1C(=O)C2C3c4ccccc4C(c4ccccc43)C2C1=O (configuration not stated),0,7,5,0
OCCNc1nc(N2CCN(c3ccccn3)CC2)nc2c1ncn2-c1ccccc1,-1,0,42*,0
CCOC(=O)N1CCc2c(sc(NC(=O)/C=C/c3ccc([N+](=O)[O-])cc3)c2C#N)C1,1,1,29,0
COc1ccc(NC(=O)c2c(Cl)nc(Cl)c([N+](=O)[O-])c2Cl)cc1,3,-2,85*,0
O=C(NCCOc1ccccc1)c1ccc2ccccc2n1,-1,-14,53*,0
CCN1/C(=C\c2c(O)c(=O)c2=O)Sc2ccccc21,-1,11,-5,0
SMILES,GPR151 ag,MITF inh,TEAD-YAP block,FBW7 activator
Oc1ccccc1N=Nc1ccccc1O,0,72*,73*,0
Cc1ncn(-c2ccc(Nc3nccc(-c4cc(C#N)cc(N5CCCC5)c4)n3)cc2)n1,-1,2,-6,0
Oc1c(CN2CCCCC2)cc(COCc2ccccc2)c2cccnc12,0,98*,74*,-1
Cc1cccc(CNCCC2CCC(=O)N2Cc2cc(F)ccc2C)c1 (configuration not stated),0,4,6,1
COc1ccc(C(=O)N2CCC(N3CCCC3)CC2)cc1,4,31,0,0
O=C(CCC(=O)NC1CCN2CCCc3cccc1c32)NCCN1CCOCC1 (configuration not stated),2,0,-10,0
CC(=O)N1CCC(N(C(=O)CCC(=O)O)C2CC2)CC1,0,14,-5,4.6*
COCCNc1ccc2ncc(-c3cccc(F)c3)n2n1,2,10,26,0
CCCOC(=O)c1c(C)oc2c1cc(NS(=O)(=O)c1ccc(OCC)cc1)c1ccccc12,-1,-1,53*,0
